A short description of test [1]: NCI Yeast Anticancer Drug Screen. Data for the rad50 strain (AID 155).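 Also: 0% = growth of vehicle-only cultures of the same strain.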 Conditions: S. cerevisiae rad50 strain growth inhibition; at 50.0 µM; stronger effect = higher value. In outline:
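Cells are treated with compound, grown, and their growth is then scored against vehicle-only cultures of the same repair-deficient yeast strain.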

Test [2] is described as follows: NCI Yeast Anticancer Drug Screen. Data for the mec2-1 strain (AID 157). Conditions: S. cerevisiae mec2-1 strain, at 50.0 µM, stronger effect = higher value. In outline:
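Readout is yeast growth inhibition, normalised to vehicle-treated controls, in the mec2-1 strain exposed to compound.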

Test [3] can be described thus: NCI Yeast Anticancer Drug Screen. Data for the sgs1 mgt1 strain (AID 161).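 Also: 0% = growth of cultures given vehicle only.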 Conditions: S. cerevisiae sgs1 mgt1 strain, at 50.0 µM, stronger effect = higher value. The method, boiled down: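 Yeast cells carrying a defined DNA-repair defect were exposed to test compounds. Growth inhibition was measured relative to vehicle-treated controls.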
Test [4] is described as follows: NCI Yeast Anticancer Drug Screen. Data for the cln2 rad14 strain (AID 165).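 Also: 0% = growth equal to vehicle treated cultures.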 Conditions: S. cerevisiae cln2 rad14 strain, at 50.0 µM, stronger effect = higher value. In outline:
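Relative to vehicle controls, growth inhibition of compound-treated cln2 rad14 yeast was recorded.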

Test [5] can be described thus: NCI Yeast Anticancer Drug Screen. Data for the bub3 strain (AID 167). Conditions: S. cerevisiae bub3 mutant strain, at 50.0 µM, stronger effect = higher value. In outline:
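Part of a panel of yeast mutants defective in DNA damage repair or cell cycle regulation. Each strain is grown with compound, and inhibition is calculated relative to solvent-treated cultures.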

Test [6] can be described thus: NCI Yeast Anticancer Drug Screen. Data for the mlh1 rad18 strain (AID 175). Conditions: S. cerevisiae mlh1 rad18 strain growth inhibition; at 50.0 µM; stronger effect = higher value. The method, boiled down: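 Test agents were incubated with a yeast strain of defined genotype (DNA damage repair defect). Inhibition of growth was derived by comparison with vehicle-exposed cultures.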

About 79,000 compounds went through this panel and 15% of them were active in at least one assay; those are over-represented in the sample as a whole. Unmarked numbers belong to inactive results. Calls of active or inactive are those of the source. Rule as the data show it: active = growth inhibition above about 70%; inactive = the rest.

For `CC(=O)OC1C[C@H]2C(OC(=O)c3ccccc3)C3C4(OC(C)=O)COC4C[C@H](OC(C)=O)[C@@]3(C)C(OC(C)=O)[C@H](OC(C)=O)C(=C1C)C2(C)C` (stereo not given in full), the growth inhibition was 41.2% in test [1]; 22.6% in test [2]; 31.7% in test [3]; 28.9% in test [4]; 26.4% in test [5]; 35.2% in test [6].

For the compound `COC(=O)n1c(=O)oc2ccc(Br)cc21`, the growth inhibition is 99% (active) in test [1]; 99.1% (active) in test [2]; 99.4% (active) in test [3]; 99.4% (active) in test [4]; 99.5% (active) in test [5]; 99.2% (active) in test [6].

Regarding `CC(C)(C)C(C(N)=O)C(C)(C)C`, the growth inhibition in test [1] is 4.4%; in test [2], 2.6%; in test [3], -6.1%; in test [4], 14.4%; in test [5], 10.8%; in test [6] it was -19.6%.

Consider `CN1CCN(C2=NCCO2)CC1`, for which the growth inhibition was 6.4% in test [1]; 22.1% in test [2]; 32.3% in test [3]; 32% in test [4]; 12.8% in test [5]; 20.2% in test [6].

With `COc1ccc(-c2onc3ccc(Cl)cc23)cc1`, the growth inhibition was -9.1% in test [1]; 4.1% in test [2]; 17.4% in test [3]; -63.5% in test [4]; 7.35% in test [5]; 21.4% in test [6].

Turning to `COc1ccc(CCNC(=O)Cc2ccccc2CCO)cc1OC`, the growth inhibition is 13.9% in test [1]; -6.85% in test [2]; -29.5% in test [3]; -3.75% in test [4]; -43.9% in test [5]; -20.1% in test [6].

As for `C/C=C\COC(=O)CC(C)=O`, the growth inhibition in test [1] was -1.35%; in test [2] it was -23.4%; in test [3] it was -4.3%; in test [4] it was -2.75%; in test [5], -26.3%; in test [6] it was -16.6%.

Regarding `Cc1cc(C)c2nc(N)sc2c1`, the growth inhibition is 24.3% in test [1]; 9.35% in test [2]; -5.8% in test [3]; -4.45% in test [4]; 12.4% in test [5]; 30.1% in test [6].

With `CC(=O)CC1=CC(C(C)(C)C)=CC(=O)C1=O`, the growth inhibition in test [1] was 43.1%; in test [2] it was 26.1%; in test [3], 30.1%; in test [4], 49%; in test [5], 8.6%; in test [6], 49.5%.

Turning to `COc1cc(C2c3cc4c(c(OC(=O)c5ccccn5)c3CC3COC(=O)C32)OCO4)cc(OC)c1OC` (stereo not given), the growth inhibition in test [1] was 8.1%; in test [2], 10.1%; in test [3], 11.6%; in test [4] it was -9.5%; in test [5], 13%; in test [6] it was 34%.

In the case of `Cc1cccc(C2=C/C(=C(\SS/C(C(=O)c3ccc(OCC(=O)O)c(Cl)c3Cl)=C3\C=C(c4cccc(C)c4)SS3)C(=O)c3ccc(OCC(=O)O)c(Cl)c3Cl)SS2)c1`, the growth inhibition in test [1] is -6.65%; in test [2], -22.8%; in test [3], -0.6%; in test [4], 1.95%; in test [5], -5.15%; in test [6], -10.7%.

As to `CC(=O)[O][Ga]([Cl])[O]C(C)=O`, the growth inhibition was 22.2% in test [1]; 27.2% in test [2]; 34.1% in test [3]; 34.3% in test [4]; 30.3% in test [5]; 14.3% in test [6].

With `C#CCOc1ccc(C(F)(F)F)cc1`, the growth inhibition in test [1] is -8.1%; in test [2], -15.4%; in test [3], -1.6%; in test [4], -17.4%; in test [5], 15.4%; in test [6], -2.05%.

`COc1ccc(C(=O)c2ccc(Cl)s2)cc1`: the growth inhibition was 8.4% in test [1]; -4.85% in test [2]; 22.4% in test [3]; -13.2% in test [4]; 21% in test [5]; 5.1% in test [6].

On to `c1cc2c3c(c1)ccc1cccc(c13)C2`, for which the growth inhibition in test [1] is 39.6%; in test [2], -26.2%; in test [3], 12.8%; in test [4], 11.9%; in test [5], 24.6%; in test [6], 27.1%.

With `CCC(=O)OCCCc1ccccc1`, the growth inhibition in test [1] was 22.1%; in test [2], 8.25%; in test [3], 15.8%; in test [4], 9.25%; in test [5], 12.3%; in test [6], 10.8%.

`C[Si](C)(C)CCCO`: the growth inhibition in test [1] is 0.25%; in test [2], 17.8%; in test [3], 3.3%; in test [4] it was 6.9%; in test [5], 9.25%; in test [6], 10%.

As for `CC(=O)c1ccc(C(C)=O)c(OCc2ccccc2)c1`, the growth inhibition was -4.45% in test [1]; -12.4% in test [2]; -8.25% in test [3]; -27.9% in test [4]; -5.95% in test [5]; -5.05% in test [6].

For `CCC(Cl)COP(=O)(CC(Cl)CC)OC(C)P(=O)(OCC(Cl)CC)OCC(Cl)CC` (stereo not given), the growth inhibition is 98% (active) in test [1]; 98.3% (active) in test [2]; 98.7% (active) in test [3]; 97.5% (active) in test [4]; 97.2% (active) in test [5]; 98.4% (active) in test [6].

On to `COc1cc(O)c2c(=O)c(O)c(-c3ccc(O)c(O)c3)oc2c1`, for which the growth inhibition was 3.15% in test [1]; -24.1% in test [2]; 13.7% in test [3]; 9.05% in test [4]; -11.8% in test [5]; -10.6% in test [6].

The values are drawn from PubChem BioAssay (NCI).
